Measured values: the supplement of paper PMC7156485
± gives the standard deviation of the averaged measurements.

Columns and labels:
Conditions in all cases: concentration: 10 µM; 24 h
HCC1569 [1] = assay: cell number relative to DMSO (% of DMSO); higher = more cells (less growth inhibition / toxicity)
Method in brief: (§1)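 HCC1569 and TDF cells were seeded at 800 per well in 384-well plates in RPMI with 10% FBS and treated with compounds at 10 µM for 24 h at 37 °C, in triplicate. After fixation in 3.7% formaldehyde, cells were stained with a rabbit anti-H1.0 antibody, an AlexaFluor 647 secondary and DAPI, and six fields per well were imaged at ×10. H1.0 nuclear intensity or cell number is given as percent of the plate control, using the median of replicates, with HCC1569 values smoothed for positional effects.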

TDF [2] = assay: as above
Method in brief: as §1

TDF [3] = assay: H1.0 immunofluorescence intensity relative to DMSO (% of DMSO); higher = stronger H1.0 induction, active = 120 or more
Method in brief: as §1

HCC1569 [4] = assay: H1.0 immunofluorescence intensity relative to DMSO (% of DMSO); higher = stronger H1.0 induction, active = 140 or more
Method in brief: as §1
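Throughout, for H1.0 immunofluorescence intensity relative to DMSO: TDF is a line of transformed human dermal fibroblasts of mesenchymal origin.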
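Throughout, for cell number relative to DMSO: TDF denotes transformed human dermal fibroblasts of mesenchymal origin.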

Row | SMILES | cell number (HCC1569 [1]) | cell number (TDF [2]) | H1.0 immunofluorescence intensity (TDF [3]) | H1.0 immunofluorescence intensity (HCC1569 [4])
1 | CC(=O)SCC(Cc1ccccc1)C(=O)NCC(=O)OCc1ccccc1 (centres undefined) [Racecadotril] | 103 | 117 | 91.5 (inactive) | 104 (inactive)
2 | COc1cc(-c2ccc(=O)[nH]n2)ccc1OC(F)F [Zardaverine] | 106 ± 5.7 | 107 ± 9.4 | 91.5 (inactive) | 110 (inactive)
3 | C[N+](C)(C)CCOC(N)=O.[Cl-] [Carbachol] | 105 | 120 | 100 (inactive) | 96.9 (inactive)
4 | [N-]=[N+]=Nc1ccc(C(=O)CSCC(NC(=O)CCC(N)C(=O)O)C(=O)NCC(=O)O)cc1 (stereo not drawn) [S-(p-Azidophenacyl)glutathione] | 103 | 105 | 95.5 (inactive) | 79.9 (inactive)
5 | Oc1cc2c(cc1O)C(c1ccccc1)CNCC2 (racemic) | 101 | 113 | 92.2 (inactive) | 93.5 (inactive)
6 | Cc1cc(N)c2ccccc2[n+]1CCCCCCCCCCCCCC[n+]1c(C)cc(N)c2ccccc21.[I-].[I-] [Dequalinium analog, C-14 linker] | 101 | 102 | 95.7 (inactive) | 100 (inactive)
7 | CCc1c(CC(N)=O)c2cc(OCCCP(=O)(O)O)ccc2n1Cc1ccccc1 | 101 | 104 | 96 (inactive) | 101 (inactive)
8 | c1cc(OCCN2CCCCC2)cc(-c2n[nH]c3ccc(-c4ncn[nH]4)cc23)c1 | 88.3 | 107 | 84.6 (inactive) | 115 (inactive)
9 | CC(C)=CCc1cc2c(cc1O)oc(=O)c1c3ccc(O)cc3oc21 | 106 | 95.7 | 94.4 (inactive) | 106 (inactive)
10 | COc1ccccc1N1CCN(CCN(C(=O)c2ccc(F)cc2)c2ccccn2)CC1.Cl.Cl [p-MPPF dihydrochloride] | 99.7 | 109 | 89.7 (inactive) | 87.2 (inactive)
11 | COc1cc(C)c(C=CC(C)=CC=CC(C)=CC(=O)O)c(C)c1C [Acitretin] | 98.5 | 108 | 90.1 (inactive) | 126 (inactive)
12 | CCN(CC)CCNC(=O)c1cc(S(C)(=O)=O)ccc1OC.Cl [Tiapride hydrochloride] | 111 | 107 | 96.7 (inactive) | 99.3 (inactive)
13 | O=C(CCCCCCc1ccccc1)c1ncc(-c2ccccn2)o1 [7-phenyl-1-[5-(2-pyridinyl)-1,3-oxazol-2-yl]-1-heptanone] | 104 | 104 | 98.3 (inactive) | 107 (inactive)
14 | CCN1C(=O)C=CC1=O [N-Ethylmaleimide] | 102 ± 5.4 | 97.2 ± 4.9 | 96.6 (inactive) | 91.7 (inactive)
15 | CC(=O)NCCOC(=O)[C@H](Oc1cccc(C(F)(F)F)c1)c1ccc(Cl)cc1 | 104 | 100 | 95.3 (inactive) | 104 (inactive)
16 | Cn1c(=O)c2[nH]cnc2n(C)c1=O [Aminophylline] | 103 | 115 | 98.7 (inactive) | 96.4 (inactive)
17 | CCC(CO)Nc1nc(NCc2ccc(-c3ccccn3)cc2)c2ncn(C(C)C)c2n1 [CR8, (S)-Isomer] | 52.6 | 23.5 | 124 (active) | 128 (inactive)
18 | CC(=O)SCC[N+](C)(C)C.[Cl-] [Acetylthiocholine chloride] | 102 | 111 | 89.2 (inactive) | 92.5 (inactive)
19 | CC1CNCCN1S(=O)(=O)c1cccc2cnccc12.Cl.Cl (centres undefined) [H-7 dihydrochloride] | 96.8 | 100 | 107 (inactive) | 95 (inactive)
20 | CCc1cccc(N(C)C(N)=Nc2cccc3ccccc23)c1.Cl | 87.1 | 90 | 115 (inactive) | 95.9 (inactive)
21 | CC(=O)NC(CS)C(=O)O (centres undefined) [N-Acetyl-Cysteine] | 102 | 95.1 | 96.3 (inactive) | 90.6 (inactive)
22 | CC(C)Cc1ccc(CC(=O)O)cc1 [(4-isobutylphenyl)acetic acid] | 101 | 110 | 91.5 (inactive) | 93.1 (inactive)
23 | c1ccc2c(Oc3nc(Nc4ccc(N5CCOCC5)cc4)c4ncn(C5CCCCC5)c4n3)cccc2c1 | 84.3 | 92.2 | 101 (inactive) | 150 (active)
24 | CCCCN1CCCC[C@H]1C(=O)Nc1c(C)cccc1C.Cl | 104 | 107 | 96.8 (inactive) | 108 (inactive)
25 | C[Se]CCC(N)C(=O)O (centres undefined) [Selenomethionine] | 100 | 94 | 104 (inactive) | 105 (inactive)
26 | COC1(C2=NCCN2)COc2ccccc2O1.Cl (centres undefined) | 104 | 108 | 89.4 (inactive) | 102 (inactive)

Row | SMILES | cell number (HCC1569 [1]) | cell number (TDF [2]) | H1.0 immunofluorescence intensity (TDF [3]) | H1.0 immunofluorescence intensity (HCC1569 [4])
27 | CC(C)NCC(O)c1ccc(NS(C)(=O)=O)cc1.Cl (racemic) | 108 | 100 | 92.6 (inactive) | 99.1 (inactive)
28 | O=c1c(O)c(-c2ccccc2)oc2cc(O)cc(O)c12 [Galangine] | 98.1 | 91.3 | 101 (inactive) | 100 (inactive)
29 | CC(C)(CN1C(=O)C(Cl)=C(Cl)C1=O)CN1C(=O)C(Cl)=C(Cl)C1=O | 86.4 | 101 | 89.8 (inactive) | 124 (inactive)
30 | COc1ccc(C2CC(=O)c3c(O)cc(O)cc3O2)cc1O (centres undefined) [Hesperitine] | 98.4 | 101 | 98.1 (inactive) | 92.8 (inactive)
31 | CCC1(O)CC2CN(CCc3c([nH]c4ccccc34)C(C(=O)OC)(c3cc4c(cc3OC)N(C)C3C(O)(C(=O)OC)C(OC(C)=O)C5(CC)C=CCN6CCC43C65)C2)C1.O=S(=O)(O)O (centres undefined) [Vinblastine sulfate] | 53.3 | 11.2 | 156 (active) | 131 (inactive)
32 | CON=C(C(=O)NC1C(=O)N2C(C(=O)O)=C(COC(C)=O)CSC12)c1csc(N)n1 (centres undefined) [Cefotaxime Acid] | 107 | 99.1 | 96.3 (inactive) | 103 (inactive)
33 | Cc1[nH]c(C=C2C(=O)Nc3ccc(S(=O)(=O)Cc4c(Cl)cccc4Cl)cc32)c(C)c1C(=O)N1CCCC1CN1CCCC1 (centres undefined) | 75.3 | 22.8 | 133 (active) | 204 (active)
34 | O=c1c(-c2ccc(O)cc2)coc2cc(O)cc(O)c12 | 97.6 | 100 | 96.6 (inactive) | 104 (inactive)
35 | CCCCCCCCC=CCCCCCCCCCCC(=O)O [12(Z) Heneicosenoic acid] | 103 | 98 | 95.5 (inactive) | 115 (inactive)
36 | O=NN(CCCl)C(=O)NCCCl [Carmustine] | 99 | 93.9 | 95.4 (inactive) | 89.6 (inactive)
37 | O=C1c2ccc(O)cc2OC(c2cc(O)c(O)c(O)c2)C1O (centres undefined) [Dihydrorobinetine] | 102 | 106 | 95.3 (inactive) | 95.3 (inactive)
38 | COC(=O)NC(C(=O)NC(Cc1ccccc1)C(O)CN(Cc1ccc(-c2ccccn2)cc1)NC(=O)C(NC(=O)OC)C(C)(C)C)C(C)(C)C (centres undefined) [Atazanavir] | 92.7 | 79.8 | 109 (inactive) | 103 (inactive)
39 | COc1cc2c(cc1OC)C1C(=O)c3ccc4c(c3OC1CO2)C=CC(C)(C)O4 (centres undefined) [Degeulin] | 72.6 | 76.5 | 106 (inactive) | 121 (inactive)
40 | CC(C)(C)n1nc(Cc2cccc3ccccc23)c2c(N)ncnc21 [PP1 Analog II, 1NM-PP1] | 82.1 | 103 | 93.1 (inactive) | 152 (active)
41 | CS(=O)(=O)c1ccc(C2=C(c3ccccc3)C(=O)OC2)cc1 [Rofecoxib] | 98.3 | 88.9 | 98.4 (inactive) | 111 (inactive)
42 | CCN(NO)C1=CC(=O)C(=O)C=C1 [ET-3,4-dephostatin] | 79.5 | 97.7 | 94.7 (inactive) | 151 (active)
43 | CN(C)CCn1cc(S(=O)(=O)c2cccc(F)c2)c2cccnc21 | 99.5 | 74.4 | 127 (active) | 111 (inactive)
44 | CN1CCN(C2Cc3ccccc3Sc3ccc(Cl)cc32)CC1.O=C(O)C=CC(=O)O (centres undefined) | 82 | 104 | 105 (inactive) | 145 (active)
45 | CN(C)c1nc(N)c(C(=O)N=C(N)N)nc1Cl.Cl [5-(N,N-Dimethyl)amiloride hydrochloride] | 99.9 | 89.7 | 96.1 (inactive) | 103 (inactive)
46 | O=C(O)COc1ccc(C(=O)c2cccs2)c(Cl)c1Cl [[2,3-dichloro-4-(2-thienylcarbonyl)phenoxy]acetic acid] | 106 | 99.8 | 95.1 (inactive) | 109 (inactive)
47 | CSc1nc(-c2ccnc(NC(C)c3ccccc3)c2)c(-c2ccc(F)cc2)[nH]1 (centres undefined) [p38 MAP Kinase Inhibitor III] | 94.8 | 107 | 95.2 (inactive) | 113 (inactive)
48 | O=S(=O)(NCc1ccccn1)c1ccc(Br)c2ccccc12 [4-bromo-N-(2-pyridinylmethyl)-1-naphthalenesulfonamide] | 99.1 | 99.2 | 96.2 (inactive) | 107 (inactive)
49 | COc1ccc2cc1Oc1ccc(cc1)CC1c3cc(c(OC)cc3CCN1C)Oc1c(OC)c(OC)cc3c1C(C2)N(C)CC3 (centres undefined) [Isotetrandrine] | 97.9 | 83.8 | 111 (inactive) | 103 (inactive)
50 | Br.Oc1ccc(C2CNCc3sccc32)cc1O (centres undefined) | 100 | 96.3 | 94.4 (inactive) | 112 (inactive)
51 | C=CCc1ccc(O)c(-c2cc(CC=C)ccc2O)c1 [Magnolol] | 98 | 98.2 | 91.7 (inactive) | 83 (inactive)
